Source: PubChem BioAssay
Active and inactive are the calls of the source.

Key:
Albumin (Bos taurus) = Albumin (Bos taurus) (UniProt P02769); assay: bovine serum albumin binders on microarray, profiling panel, artefact control for SMM control protein annotation, biochemical, small-molecule microarray, Alexa647 label, 635/667 nm fluorescence (AID 1118); conditions: BSA-A647 binding, fluorescence 635 nm, higher = more signal;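 further: score merges 667 nm emission intensity and signal-to-noise per printed compound spot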
[1] = small-molecule microarray binders of probe aXIP, primary screen, biochemical, NeuroSMM set, 635/667 nm fluorescence (AID 1119); conditions: higher = more signal, called active from +8 up or from −8 down;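 further: probe is the protein aXip251-270 applied at 1 µg/mL to compound-printed slides; binding of probe to printed compounds measured as 667 nm fluorescence plus signal to noise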
[2] = small-molecule binders of probe aNOTCH3, primary screen, biochemical, small-molecule microarray, 635/667 nm fluorescence (AID 1120); conditions: higher = more signal;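 further: probe is a biotin-tagged antibody raised against NOTCH3 rather than NOTCH3 protein; score merges spot fluorescence near 667 nm with spot signal to noise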
[3] = small-molecule binders of probe aNOTCH2, primary screen, biochemical, small-molecule microarray, 635/667 nm fluorescence (AID 1121); conditions: higher = more signal;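 further: score merges feature fluorescence read at 667 nm with its signal to noise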
[4] = target: Carbonic anhydrase 2 (Homo sapiens) (UniProt P00918); assay: CAII small-molecule binders, profiling panel, biochemical, small-molecule microarray, Alexa647-labelled CAII (AID 1122); conditions: CAII-A647 binding fluorescence, higher = more signal
[5] = COS7 lysate on small-molecule microarray, probe aHis, 635 nm (AID 1123); conditions: COS7 cell lysate, fluorescence, higher = more signal;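 further: z-score combines 667nm fluorescence intensity with signal-to-noise per printed compound spot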
[6] = compound binding in COS7 lysate, probe aLAP1, primary screen, cell lysate, small-molecule microarray (AID 1124); conditions: probe aLAP1, fluorescence, higher = more signal;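 further: lysate comes from COS7 cells expressing LAP1 and is applied at 0.3 µg/mL; score merges spot fluorescence near 667 nm with signal-to-noise over triplicate slides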
Sam68 (KHDRBS1) = assay: Sam68 small-molecule binders, primary screen, biochemical, small-molecule microarray, 635 nm fluorescence (AID 1125); conditions: small-molecule microarray binding, higher = more signal;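 further: score merges 667 nm channel intensity with signal to noise over triplicate slides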
[7] = system: Chordin-like protein 2 (CHRDL2); assay: CHRDL2 small-molecule binders, primary screen, biochemical, small-molecule microarray, 635 nm fluorescence (AID 1126); conditions: small-molecule microarray binding, fluorescence 635 nm; higher = more signal;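 further: printed compound slides probed with Chrdl2 protein at 4 µg/mL for 1 h at 4 C; score merges 667 nm emission intensity with signal to noise over three replicate slides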
[8] = target: Concanavalin-A (Canavalia ensiformis) (UniProt P02866); assay: ConA small-molecule binders, primary screen, artefact control for SMM control protein annotation, biochemical, small-molecule microarray, Alexa647 label, 635 nm (AID 1127); conditions: ConA-A647 binding fluorescence, higher = more signal;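 further: z combines 667 nm emission intensity with signal-to-noise across three replicate slides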
Sequence of Concanavalin-A (Canavalia ensiformis) (P02866 whole entry, looked up): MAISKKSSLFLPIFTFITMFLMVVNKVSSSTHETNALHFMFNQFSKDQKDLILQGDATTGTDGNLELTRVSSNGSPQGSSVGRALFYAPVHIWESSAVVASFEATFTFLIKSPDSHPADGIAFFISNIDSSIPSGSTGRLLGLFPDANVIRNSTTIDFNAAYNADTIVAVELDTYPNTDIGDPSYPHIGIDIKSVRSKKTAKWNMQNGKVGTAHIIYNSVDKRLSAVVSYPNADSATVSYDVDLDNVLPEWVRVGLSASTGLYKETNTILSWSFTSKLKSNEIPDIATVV

Sequence of Albumin (Bos taurus) (P02769 whole entry, looked up): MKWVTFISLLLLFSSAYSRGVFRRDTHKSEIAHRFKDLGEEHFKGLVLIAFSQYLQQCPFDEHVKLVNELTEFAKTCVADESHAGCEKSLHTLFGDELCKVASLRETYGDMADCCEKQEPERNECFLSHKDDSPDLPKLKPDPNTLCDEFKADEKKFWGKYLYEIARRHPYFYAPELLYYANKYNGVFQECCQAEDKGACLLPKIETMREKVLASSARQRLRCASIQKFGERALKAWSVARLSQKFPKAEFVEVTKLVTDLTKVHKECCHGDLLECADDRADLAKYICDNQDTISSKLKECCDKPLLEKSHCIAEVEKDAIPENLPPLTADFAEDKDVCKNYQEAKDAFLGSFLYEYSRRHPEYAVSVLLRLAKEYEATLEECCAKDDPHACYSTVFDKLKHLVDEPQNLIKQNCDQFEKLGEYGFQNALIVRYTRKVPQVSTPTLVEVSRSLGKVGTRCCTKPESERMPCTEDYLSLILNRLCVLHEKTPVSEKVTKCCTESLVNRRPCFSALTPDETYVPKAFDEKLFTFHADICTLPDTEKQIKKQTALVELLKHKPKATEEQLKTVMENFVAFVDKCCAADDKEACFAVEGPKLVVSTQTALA

SMILES	composite z-score (Albumin (Bos taurus))	composite Z-score [1]	composite z-score [2]	composite z-score [3]	composite z-score [4]	composite z-score [5]	composite z-score [6]	composite z-score (Sam68 (KHDRBS1))	composite z-score [7]	composite z-score [8]
CCN(CC)c1ccc(N2CC=CC34O[C@@H]5/C=C\CCCOC(=O)C5[C@H]3C(=O)N(C(CO)C(C)C)[C@@H]4C2=O)cc1 (stereo not given in full)	-1.18	0.0855 (inactive)	-0.165	-0.123	0.827	-0.21	-0.32	-0.384	-0.684	-0.467
C=CCOC(=O)[C@H]1[C@@H]2C(=O)O[C@@H](c3ccccc3)[C@@H](c3ccccc3)N2[C@@H](c2ccc(OCCOC(=O)[C@@H]3C[C@@H]4C(=O)NCC(=O)N4[C@@H]3c3ccc(O)cc3)cc2)[C@]12C(=O)Nc1ccccc12	0.212	1.07 (inactive)	0.0006	-0.168	0.475	2.45	0.537	1.29	1.32	1.11
CN1C(=O)C2C=CC(C(O)c3ccccn3)N(Nc3ccccc3)C2C1=O (stereo not given)	-0.0756	0.0956 (inactive)	0.0711	-0.14	0.727	0.446	0.456	0.656	0.288	0.37
CC(C)C[C@@H]1NC(=O)[C@@H]2C[C@H](C(=O)NCCCCCC[N+](C)(C)C)[C@H](c3ccc(O)cc3)N2C1=O	-0.0787	0.729 (inactive)	0.0562	-0.189	0.678	1.58	0.301	1.25	1.33	0.989
C=C[C@@H](COC(C)=O)N(Cc1ccc([N+](=O)[O-])cc1)S(=O)(=O)c1ccc(Br)cc1	0.812	0.181 (inactive)	-0.0647	-0.0089	0.448	0.432	0.442	0.573	0.241	1.11
COCCOC(=O)N1C(=O)[C@@]2(c3cc(C#CCNC(N)=O)ccc31)[C@H](C(=O)N1CCN(c3ncccn3)CC1)[C@H]1C(=O)O[C@H](c3ccccc3)[C@H](c3ccccc3)N1[C@@H]2c1ccccc1OCCO	0.413	0.255 (inactive)	0.209	0.0066	0.358	1.08	0.427	1.31	0.867	1.02
COC(=O)[C@@]1(Cc2ccc(OC)cc2)[C@H]2c3cc(C(=O)N4CCCC4)n(CCc4c[nH]c5cc(F)ccc45)c3C[C@H]2CN1C(=O)c1ccccc1	0.957	-0.0378 (inactive)	0.127	0.0064	0.714	3.24	0.959	1.29	-0.703	0.871
O=C1N(CCS(=O)(=O)c2ccccc2)Cc2ccccc2C[C@]12N=C(c1ccc(OCCCO)cc1)O[C@@H]2c1ccccc1	-0.591	0.339 (inactive)	0.567	0.189	0.396	3.41	1.17	1.13	1.17	1.12
CC(C)C(=C=CC[C@H](O)c1ccccc1OCCO)C[C@H](O)c1ccccn1	0.161	0.41 (inactive)	0.395	-0.0488	0.632	0.559	1.61	0.861	-0.161	-0.0625
COc1ccc([Si](C)(C)[C@H]2[C@H](CCn3cc([C@H](O)c4ccccc4)nn3)O[C@@]3(C(=O)N(Cc4cccc(N5CCC5=O)c4)c4ccccc43)[C@@H]2C)cc1	0.31	-0.0916 (inactive)	-0.219	-0.245	0.115	1.12	-0.166	0.316	0.317	0.47
CCOC(=O)C1=C[C@@H](C(C)C)N(S(=O)(=O)c2ccc(C)cc2)[C@H]1c1ccc(C(C)C)cc1	0.822	0.376 (inactive)	0.0538	-0.0148	0.39	1.81	0.586	1.31	0.241	1.07
